Source: PubChem
PD-1 reversal: reversal of PD-1 mediated T-cell inhibition; 29,000 tested, under 10 active; primary human CD4 T cells, PD-L1 beads, CellTiter-Glo 96 h; AID 2316; activation, % (no concentration beside the values); call rule not given here;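 further: 0% = median vehicle wells and 100% = positive control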
Shh pathway inh: blocks Sonic Hedgehog signaling | inhibition, % (test concentration not listed) | actives 2.1% (n = 22,000) | Shh-LIGHT2 Gli-luciferase reporter, 30 h;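 active means mean inhibition across valid replicates above about 65%, limit read from the data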;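 further: pathway switched on by Shh-conditioned medium diluted 1 in 25 in low serum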
MITF inh: blocks MITF activity | inhibition, % (test concentration not listed) | AID 2240 | actives 0.28% (n = 37,000) | TRPM1 promoter luciferase, luminescence, 24 h; in the data active means inhibition above about 85%;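 further: human melanocyte line stably carrying TRPM1 promoter luciferase reporter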
NOMO-1 viab: STK33 inhibitor candidate reducing NOMO-1 cell viability; actives 7.5% (n = 37,000); NOMO-1 AML viability, CellTiter-Glo luminescence, 72 h; inhibition, % (concentration not given with the values); in the data active means inhibition above about 80%
An asterisk follows results filed as active; ? = inconclusive; . = no result given. Most compounds without a hit are left out; they make up all but 7.8% or so of the library.

SMILES | PD-1 reversal | Shh pathway inh | MITF inh | NOMO-1 viab
C[C@H]1CN([C@@H](C)CO)C(=O)c2cccc(NC(=O)Nc3ccc(F)cc3)c2O[C@H]1CN(C)S(=O)(=O)c1ccc(F)cc1 | 1 | 83* | -6 | 20
CC(=O)c1cccc(NC(=O)C(C)NS(=O)(=O)c2ccc(Br)cc2)c1 (configuration not stated) | 2 | . | -9 | 17
CN(C)CCCO[C@H]1[C@@H](C(O)CO)OC2OC(C)(C)O[C@@H]21 (some centres not stated) | -1 | -83 | -5 | -18
C[C@H](CO)N1C[C@H](C)[C@H](CN(C)Cc2ccncc2)Oc2c(NC(=O)c3nc4ccccc4s3)cccc2C1=O | -7 | 24 | 13 | 88*
C[C@@H]1CCCCO[C@@H](CN(C)C(=O)Nc2ccc(C(F)(F)F)cc2)[C@@H](C)CN([C@H](C)CO)C(=O)c2cc(NS(=O)(=O)c3ccc(Cl)cc3)ccc2O1 | -9 | 119* | 44 | ?
CCOC(=O)c1nn(-c2ccccc2)c(C#N)c1NC(=O)c1nn(CC)cc1Br | 2 | 66* | -12 | 115*
CC#CCc1cc2ccccc2c(=O)o1 | -1 | 0 | -6 | 21
C[C@H](CO)N1C[C@H](C)[C@H](CN(C)CC2CCCCC2)Oc2ccc(NS(=O)(=O)c3ccc(Cl)cc3)cc2CC1=O | -5 | 41 | -11 | 97*
C[C@H]1CN([C@@H](C)CO)C(=O)c2cccc(NC(=O)c3nc4ccccc4s3)c2O[C@H]1CN(C)Cc1ccc(C(=O)Nc2ccccc2N)cc1 | -2 | . | 24 | 127*
CC(C)CCNC(=O)c1cccc2c1-c1ccccc1C2=O | 0 | 26 | 2 | 20
COc1ccc(S(=O)(=O)Nc2ccc3c(c2)CC(=O)N([C@@H](C)CO)C[C@H](C)[C@H](CN(C)Cc2ccc(Cl)c(Cl)c2)O3)cc1 | 1 | 39 | 10 | 105*
C[C@H]1CN([C@@H](C)CO)C(=O)c2cccc(NC(=O)Nc3ccc4c(c3)OCO4)c2O[C@@H]1CN(C)Cc1ccc(Cl)c(Cl)c1 | . | -13 | 5 | 91*
C[C@H]1O[C@@H](O[C@H]2[C@@H](O)C[C@H](O[C@H]3[C@@H](O)C[C@H](O[C@H]4CC[C@@]5(C)[C@H](CC[C@@H]6[C@@H]5C[C@@H](O)[C@]5(C)[C@@H](C7=CC(=O)OC7)CC[C@]65O)C4)O[C@@H]3C)O[C@@H]2C)C[C@H](O)[C@@H]1O | . | -20 | 45 | 120*
COc1cc(OC)cc(-c2nnc(SCC(=O)Nc3ccc(I)cc3)o2)c1 | -5 | . | -28 | 90*
COc1ccc2cc1/C=C\NC(=O)C(Cc1ccccc1)NC(=O)C1C(CCN1C(=O)C(NC(=O)C(C)N(C)C)C(C)C)O2 (configuration not stated) | 1 | 24 | 5 | 21
C[C@@H]1CN([C@H](C)CO)C(=O)Cc2cc(NC(=O)CCN3CCOCC3)ccc2O[C@H]1CN(C)Cc1ccc(C(=O)Nc2ccccc2N)cc1 | 0 | . | -5 | -3
CC(=O)O[C@@H]1[C@@H](O)[C@@H](O)[C@H](Oc2c(-c3ccc(O)cc3)oc3cc(O[C@@H]4O[C@@H](C)[C@H](O)[C@@H](O)[C@H]4O)cc(O)c3c2=O)O[C@H]1C | . | -8 | . | .
C[C@H](CO)N1C[C@H](C)[C@H](CN(C)S(=O)(=O)c2ccc(Cl)cc2)Oc2c(NC(=O)NC3CCCCC3)cccc2C1=O | -11 | 122* | 63 | 120*
C#CCN1C(=O)C(O)(CC(=O)c2ccc(C)o2)c2ccccc21 (configuration not stated) | -1 | . | 7 | 120*
COC(=O)c1ccc(NC(=O)CCC(=O)c2ccc(Br)cc2)cc1 | . | . | 1 | 13
NNC(=O)CNC(=O)c1ccccc1 | 3 | -33 | 4 | 43
CC#CC(=O)Nc1ccc2ncnc(Nc3cccc(Br)c3)c2c1 | -15 | -37 | 0 | 96*
Cc1noc(C)c1S(=O)(=O)Nc1ccc2c(c1)C(=O)N([C@@H](C)CO)C[C@@H](C)[C@@H](CN(C)Cc1ccc(Cl)c(Cl)c1)O2 | 0 | 25 | -5 | 82*
C[C@H](CO)N1C[C@H](C)[C@H](CN(C)Cc2ccc(C(F)(F)F)cc2)Oc2c(NC(=O)Nc3cccc4ccccc34)cccc2C1=O | -5 | -12 | 55 | 112*
COc1cc([N+](=O)[O-])ccc1NC(=O)c1ccccc1OCC(=O)NC(C)(C)C | 3 | . | 26 | 9
SMILES | PD-1 reversal | Shh pathway inh | MITF inh | NOMO-1 viab
C[C@@H]1CCCCO[C@@H](CN(C)S(=O)(=O)c2cccs2)[C@@H](C)CN([C@H](C)CO)C(=O)c2cc(NS(=O)(=O)c3ccc(Cl)cc3)ccc2O1 | -5 | -2 | 43 | 86*
N#C/C(=C/c1ccc(O)c(O)c1)C(=O)OC/C=C/c1ccccc1 | . | ? | -10 | 99*
CC(C)NC(=O)Nc1ccc2c(c1)CC(=O)N([C@@H](C)CO)C[C@@H](C)[C@@H](CN(C)Cc1ccc(-c3ccccc3)cc1)O2 | 0 | 19 | 22 | 94*
O=C(CCN1C(=O)c2ccccc2C1=O)Nc1ccc(NC(=O)c2ccco2)cc1 | 0 | . | -41 | 26
CCOc1ccccc1NC(=O)c1ccccc1N(C)S(=O)(=O)c1ccc(C)cc1 | . | . | 4 | 46
C[C@H](CO)N1C[C@H](C)[C@@H](CN(C)Cc2ccc(Oc3ccccc3)cc2)Oc2ccc(NC(=O)Nc3cccc4ccccc34)cc2C1=O | -3 | 12 | -2 | 104*
COc1ccc(CN(C)C[C@@H]2Oc3c(NC(=O)Nc4ccc(C(F)(F)F)cc4)cccc3C(=O)N([C@H](C)CO)C[C@@H]2C)cc1 | -4 | 23 | -1 | 90*
O=C(OCc1cccc(O)c1O[C@@H]1O[C@H](CO)[C@@H](O)[C@H](O)[C@H]1O)C1(O)C(=O)C2C3C4C5C(C(=O)C(O)(C(=O)OCc6cccc(O)c6O[C@@H]6O[C@H](CO)[C@@H](O)[C@H](O)[C@H]6O)C2C53)C41 (some centres not stated) | . | 1 | . | .
N#CCCN(CCC#N)C(=O)c1cc(-c2ccccc2)nc2ccccc12 | . | . | -6 | 17
C[C@H](CO)N1C[C@H](C)[C@H](CN(C)Cc2ccc3c(c2)OCO3)Oc2c(NC(=O)Nc3ccc(F)cc3)cccc2C1=O | -1 | -24 | 17 | 55
COc1ccc2c(c1)CCC1C2CCC2(C)C(=O)CCC12 (configuration not stated) | -1 | 16 | -36 | 24
C[C@@H]1O[C@@H](OC[C@H]2O[C@@H](Oc3ccc(O)cc3)[C@H](O)[C@@H](OC(=O)c3ccc(O)cc3)[C@@H]2O)[C@H](O)[C@H](O)[C@H]1O | 1 | -48 | -1 | -5
CC(=O)O[C@H]1C(=O)[C@@]2(C)C([C@H](OC(=O)c3ccccc3)[C@]3(O)C[C@H](OC(=O)[C@H](O)[C@@H](NC(=O)c4ccccc4)c4ccccc4)C(C)=C1C3(C)C)[C@]1(OC(C)=O)CO[C@@H]1C[C@@H]2O (some centres not stated) | -2 | -43 | 19 | 98*
